# PubChem BioAssay (NCATS)
# Inconclusive results are not listed. A call without a number means that no potency is given here. Activity calls are given as the source filed them. Unless noted, calls follow the shape of the dose curve; as a rule, active = well fitted curve in the direction sought with a large enough effect; inconclusive = small, poorly fitted or top-dose-only effect, or another doubt; inactive = no such curve, though single readings can be large; an effect the other way counts as inactive or inconclusive.
# How the values were obtained:
# [1] = Primary qHTS for small molecule stabilizers of the endoplasmic reticulum resident proteome: Secreted ER Calcium Modulated Protein (SERCaMP) assay (AID 1508630)
# Procedure, shortened: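 The SH-SY5Y reporter protocol was run at 3 concentrations up to 38.3 uM (primary) or 11 concentrations (follow-up): 16 h compound, 100 nM thapsigargin for 4 h, then extracellular luciferase luminescence.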
# [2] = Primary qHTS for inhibitors of nuclear receptor binding SET domain protein 2 (NSD2) in an isogenic RCH-ACV NSD2 p.E1099K mutant (9B) (AID 1645876); also: nearly all actives have a fitted effect of over 70% in size; also: potency is read from the fitted curve at half-maximal effect
# [3] = Primary qHTS for inhibitors of nuclear receptor binding SET domain protein 2 (NSD2) in an RCH-ACV wild type WT cells (2C) (AID 1645877); also: nearly all actives have a fitted effect of over 70% in size; also: potency is read from the fitted curve at half-maximal effect
# [4] = molecular target: Papain (Carica papaya) (UniProt P00784); experiment: Primary qHTS assay for inhibitors of the protease papain (AID 1645873);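 also: papain turnover of Z-FR-AMC read as the AMC fluorescence gain over 10 min; series mostly up to about 50 µM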
# [5] = A High-Content qHTS Against Drug Library for the Identification of Small Molecules that Inhibit DYT1 Early Onset Primary Dystonia-Associated Cell Pathology (AID 1645839; calls by dose curve; also: series mostly up to about 46 µM)
# Procedure, shortened: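 Cells were seeded and left for 24 h, then dosed with compound alongside tetracycline induction of mutant EGFP-TorsinA. They were incubated for 48 h, fixed in 4% paraformaldehyde, permeabilized and imaged for mislocalization (%pathology) and cell count.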
# [6] = molecular target: Cytochrome P450 2D6 (Homo sapiens) (UniProt P10635); experiment: Cytochrome P450 family 2 subfamily D member 6 (CYP2D6) small molecule antagonists: luciferase biochemical (cell-free) qHTS assay (AID 1645840; active = well fitted curve in the direction sought with a large enough effect in the repeat runs; an effect the other way counts as inactive or inconclusive; also: series mostly up to about 57 µM; nearly all actives have a fitted effect of over 55% in size)
# Procedure, shortened: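 P450-Glo CYP2D6 system: proluciferin substrate converted by enzyme to luciferin, read by luminescence proportional to activity. Enzyme-substrate mix with compound 10 min at room temperature, then NADPH regeneration 1 h before detection reagent.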
# [7] = molecular target: Cytochrome P450 2C9 (Homo sapiens) (UniProt P11712); experiment: Cytochrome P450 family 2 subfamily C member 9 (CYP2C9) small molecule antagonists: luciferase biochemical (cell-free) qHTS assay (AID 1645842; active = well fitted curve in the direction sought with a large enough effect in the repeat runs; an effect the other way counts as inactive or inconclusive; also: series mostly up to about 57 µM; nearly all actives have a fitted effect of over 55% in size)
# Procedure, shortened: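 P450-Glo CYP2C9 system: proluciferin substrate with enzyme in mix containing 0.4% BSA, 10 min at room temperature, then NADPH regeneration solution added and incubated 1 h at 37C. Detection reagent stopped reaction; luminescence read after 20 min as RLU.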
# Sequence of Papain (Carica papaya) (P00784 whole entry, looked up): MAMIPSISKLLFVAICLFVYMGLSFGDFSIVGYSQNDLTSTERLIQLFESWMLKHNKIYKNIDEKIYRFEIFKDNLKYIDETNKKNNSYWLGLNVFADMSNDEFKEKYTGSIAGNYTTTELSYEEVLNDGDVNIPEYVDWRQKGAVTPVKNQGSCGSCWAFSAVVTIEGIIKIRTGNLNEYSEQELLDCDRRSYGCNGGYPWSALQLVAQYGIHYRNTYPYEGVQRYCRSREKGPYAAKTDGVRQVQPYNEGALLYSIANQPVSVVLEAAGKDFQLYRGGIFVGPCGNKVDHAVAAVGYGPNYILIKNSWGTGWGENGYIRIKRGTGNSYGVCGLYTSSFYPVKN
# Sequence of Cytochrome P450 2C9 (Homo sapiens) (P11712 whole entry, looked up): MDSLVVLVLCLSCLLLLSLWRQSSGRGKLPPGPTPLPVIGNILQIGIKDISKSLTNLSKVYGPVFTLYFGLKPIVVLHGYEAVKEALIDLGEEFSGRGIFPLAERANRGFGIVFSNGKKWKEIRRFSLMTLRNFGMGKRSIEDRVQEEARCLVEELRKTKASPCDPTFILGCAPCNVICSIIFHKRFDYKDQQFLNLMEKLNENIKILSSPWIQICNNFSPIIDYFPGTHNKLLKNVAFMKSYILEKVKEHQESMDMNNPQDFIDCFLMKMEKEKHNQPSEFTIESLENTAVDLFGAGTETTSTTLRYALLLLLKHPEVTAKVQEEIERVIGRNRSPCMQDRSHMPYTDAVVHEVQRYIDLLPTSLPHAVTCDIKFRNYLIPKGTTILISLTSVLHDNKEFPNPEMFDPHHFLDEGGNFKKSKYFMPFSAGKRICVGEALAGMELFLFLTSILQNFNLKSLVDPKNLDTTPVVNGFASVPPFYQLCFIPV
# Sequence of Cytochrome P450 2D6 (Homo sapiens) (P10635 whole entry, looked up): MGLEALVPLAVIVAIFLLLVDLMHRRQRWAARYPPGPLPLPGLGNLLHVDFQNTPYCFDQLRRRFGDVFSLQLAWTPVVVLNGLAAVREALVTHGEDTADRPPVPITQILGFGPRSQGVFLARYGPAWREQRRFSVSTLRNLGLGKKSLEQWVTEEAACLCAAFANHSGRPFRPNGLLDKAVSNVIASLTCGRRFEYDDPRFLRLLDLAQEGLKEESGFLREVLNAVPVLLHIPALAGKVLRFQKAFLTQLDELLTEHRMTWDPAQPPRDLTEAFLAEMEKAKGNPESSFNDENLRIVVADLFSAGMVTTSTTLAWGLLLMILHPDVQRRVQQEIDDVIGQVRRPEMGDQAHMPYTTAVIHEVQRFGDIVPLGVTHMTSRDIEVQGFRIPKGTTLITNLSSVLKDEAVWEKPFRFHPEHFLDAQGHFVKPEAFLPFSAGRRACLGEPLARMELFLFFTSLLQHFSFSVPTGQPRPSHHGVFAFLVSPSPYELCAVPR
smiles,measurement,setting,value
CCCCCCCCCCCCCCCCCCCCCCO,Potency,[1],inactive
same,Potency,[2],inactive
same,Potency,[3],inactive
CCOC(=O)C1=C[C@@H](OC(CC)CC)[C@H](NC(C)=O)[C@@H](N)C1,Potency,[1],inactive
same,Potency,[2],inactive
same,Potency,[3],inactive
CC(C)(S)[C@@H](N)C(=O)O,outcome,[2],inactive [at 4.96 µM]
same,outcome,[3],inactive [at 4.96 µM]
CC1(C)C(=O)N(CCN2CCC(C(=O)c3ccc(F)cc3)CC2)c2ccccc21,Potency,[4],inactive
O=C1NC(=O)C(c2ccccc2[N+](=O)[O-])=C1Nc1ccc(O)c(Cl)c1,Potency,[1],inactive
same,Potency,[2],13.2 µM (active)
same,Potency,[3],18.6 µM (active)
O=c1c(O)c(-c2cc(O)c(O)c(O)c2)oc2cc(O)cc(O)c12,Potency,[1],inactive
same,Potency,[2],18.6 µM (active)
Cc1ccc(S(=O)(=O)NC(=O)NN2CC3CCCC3C2)cc1 (stereo not given),Potency,[5],inactive
same,Potency,[6],inactive
same,Potency,[7],inactive
same,Potency,[2],inactive
same,Potency,[3],inactive
O=C1c2c(O)cc(O)cc2OC(c2ccc(O)c(O)c2)C1O (stereo not given),Potency,[4],inactive
